Results reported in PubChem BioAssay AID1159580 (chemical genetic matrix, 2015).
The campaign covered roughly 5,500 compounds. About 2,000 (36%) were called active. Inconclusive results (about 18%) are left out. No stated cut-off is given here; in the data, active means normalized growth mostly below about 0.91 (no sharp cut-off); inconclusive means no clear call, values can overlap the other calls; inactive means mostly above about 0.92. Some of the results follow.

Experiment: chemical genetic growth profiling, strain panel (AID 1159580);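 further: tested at 20 µM; growth read once vehicle control cultures reached saturation at 30 °C; 1 = growth at the plate median or of vehicle wells; lower values mean less growth of the strain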
Settings: growth OD

Measured: normalized growth

O=c1cc(-c2ccc(O)cc2)oc2cc(O[C@@H]3O[C@H](CO)[C@@H](O)[C@H](O)[C@H]3O)cc(O)c12
inactive: S. cerevisiae deletion strains, locus YJR075W, strain HOC1, hits give low values 0.993 | S. cerevisiae deletion strains, locus YKL009W, strain mrt4, hits give low values 0.936 | S. cerevisiae deletion strains, locus YKL068W, hits give low values 0.989 | S. cerevisiae deletion strains, locus YKL085W, strain MDH1 (second series), hits give low values 0.974 | S. cerevisiae deletion strains, locus YKL085W, strain MDH1, hits give low values 0.974 | S. cerevisiae deletion strains, locus YKL160W, strain elf1, hits give low values 0.985 | S. cerevisiae deletion strains, locus YKR001C, strain vps1, hits give low values 0.958 | S. cerevisiae deletion strains, locus YKR026C, strain gcn3, hits give low values 1.01 | S. cerevisiae deletion strains, locus YKR091W, strain srl3, hits give low values 1 | S. cerevisiae deletion strains, locus YLL001W, strain dnm1, hits give low values 1.01 | S. cerevisiae deletion strains, locus YLL026W, hits give low values 1.01 | S. cerevisiae deletion strains, locus YLL041C, strain sdh2, hits give low values 1 | S. cerevisiae deletion strains, locus YLR027C, strain aat2, hits give low values 0.997 | S. cerevisiae deletion strains, locus YLR039C, strain RIC1, hits give low values 0.996 | S. cerevisiae deletion strains, locus YLR058C, strain SHM2, hits give low values 0.989 | S. cerevisiae deletion strains, locus YLR102C, strain apc9, hits give low values 0.968 | S. cerevisiae deletion strains, locus YLR113W, strain HOG1, hits give low values 1.03 | S. cerevisiae deletion strains, locus YLR221C, strain rsa3, hits give low values 1.04 | S. cerevisiae deletion strains, locus YLR258W, strain gsy2, hits give low values 0.996 | S. cerevisiae deletion strains, locus YLR262C, strain YPT6 (second series), hits give low values 1.02 | S. cerevisiae deletion strains, locus YLR262C, strain YPT6, hits give low values 0.971 | S. cerevisiae deletion strains, locus YLR268W, strain sec22, hits give low values 0.963 | S. cerevisiae deletion strains, locus YLR320W, strain mms22, hits give low values 1.05 | S. cerevisiae deletion strains, locus YLR330W, strain CHS5, hits give low values 0.985 | S. cerevisiae deletion strains, locus YLR342W, strain FKS1 (second series), hits give low values 0.98 | S. cerevisiae deletion strains, locus YLR342W, strain FKS1, hits give low values 1.01 | S. cerevisiae deletion strains, locus YLR357W, strain rsc2, hits give low values 1.01 | S. cerevisiae deletion strains, locus YLR370C, strain arc18, hits give low values 0.976 | S. cerevisiae deletion strains, locus YLR371W, strain rom2, hits give low values 0.964 | S. cerevisiae deletion strains, locus YLR384C, strain iki3, hits give low values 1.01 | S. cerevisiae deletion strains, locus YLR418C, strain cdc73, hits give low values 0.964 | S. cerevisiae deletion strains, locus YML016C, strain PPZ1, hits give low values 0.988 | S. cerevisiae deletion strains, locus YML032C, strain rad52, hits give low values 0.973 | S. cerevisiae deletion strains, locus YML120C, strain ndi1, hits give low values 0.986 | S. cerevisiae deletion strains, locus YML124C, strain tub3, hits give low values 0.983 | S. cerevisiae deletion strains, locus YMR058W, strain fet3, hits give low values 1.02 | S. cerevisiae deletion strains, locus YMR078C, strain ctf18, hits give low values 1.01 | S. cerevisiae deletion strains, locus YMR125W, strain sto1, hits give low values 0.968 | S. cerevisiae deletion strains, locus YMR129W, hits give low values 1 | S. cerevisiae deletion strains, locus YMR205C, strain PFK2, hits give low values 1.01 | S. cerevisiae deletion strains, locus YMR223W, strain ubp8, hits give low values 1.01 | S. cerevisiae deletion strains, locus YMR231W, strain pep5, hits give low values 1 | S. cerevisiae deletion strains, locus YMR307W, strain GAS1, hits give low values 1.02 | S. cerevisiae deletion strains, locus YNL067W, strain RPL9B, hits give low values 1.01 | S. cerevisiae deletion strains, locus YNL071W, strain lat1, hits give low values 0.995 | S. cerevisiae deletion strains, locus YNL153C, strain GIM3, hits give low values 1 | S. cerevisiae deletion strains, locus YNL183C, strain NPR1, hits give low values 0.975 | S. cerevisiae deletion strains, locus YNL209W, strain ssb2, hits give low values 0.994 | S. cerevisiae deletion strains, locus YNL233W, strain BNI4, hits give low values 0.987 | S. cerevisiae deletion strains, locus YNL248C, strain rpa49, hits give low values 1.08 | S. cerevisiae deletion strains, locus YNL250W, strain rad50, hits give low values 0.98 | S. cerevisiae deletion strains, locus YNL271C, strain bni1, hits give low values 0.975 | S. cerevisiae deletion strains, locus YNL298W, strain CLA4, hits give low values 0.98 | S. cerevisiae deletion strains, locus YNL307C, strain MCK1, hits give low values 0.973 | S. cerevisiae deletion strains, locus YNL322C, strain KRE1 (second series), hits give low values 0.993 | S. cerevisiae deletion strains, locus YNL322C, strain KRE1, hits give low values 0.987 | S. cerevisiae deletion strains, locus YNR049C, strain mso1, hits give low values 1.03 | S. cerevisiae deletion strains, locus YNR052C, strain pop2, hits give low values 0.997 | S. cerevisiae deletion strains, locus YOL012C, strain htz1 0.98 | S. cerevisiae deletion strains, locus YOL147C, strain pex11, hits give low values 0.978 | S. cerevisiae deletion strains, locus YOR001W, strain rrp6, hits give low values 1.04 | S. cerevisiae deletion strains, locus YOR061W, strain CKA2, hits give low values 0.979 | S. cerevisiae deletion strains, locus YOR069W, strain VPS5, hits give low values 0.978 | S. cerevisiae deletion strains, locus YOR070C, strain gyp1, hits give low values 1.02 | S. cerevisiae deletion strains, locus YOR080W, strain dia2, hits give low values 1.01 | S. cerevisiae deletion strains, locus YOR083W, strain WHI5, hits give low values 0.974 | S. cerevisiae deletion strains, locus YOR106W, strain vam3, hits give low values 0.966 | S. cerevisiae deletion strains, locus YOR136W, strain idh2, hits give low values 0.958 | S. cerevisiae deletion strains, locus YOR144C, strain elg1, hits give low values 0.98 | S. cerevisiae deletion strains, locus YOR184W, strain ser1, hits give low values 1 | S. cerevisiae deletion strains, locus YOR231W, strain MKK1, hits give low values 1.05 | S. cerevisiae deletion strains, locus YOR265W, strain rbl2, hits give low values 1.01 | S. cerevisiae deletion strains, locus YOR270C, strain vph1, hits give low values 1.06 | S. cerevisiae deletion strains, locus YOR290C, strain snf2, hits give low values 0.961 | S. cerevisiae deletion strains, locus YOR316C, strain cot1, hits give low values 0.969 | S. cerevisiae deletion strains, locus YPL051W, strain arl3, hits give low values 1.03 | S. cerevisiae deletion strains, locus YPL078C, strain atp4, hits give low values 0.968 | S. cerevisiae deletion strains, locus YPL106C, strain sse1, hits give low values 1 | S. cerevisiae deletion strains, locus YPL240C, strain hsp82, hits give low values 1.01 | S. cerevisiae deletion strains, locus YPL241C, strain CIN2, hits give low values 0.994 | S. cerevisiae deletion strains, locus YPL256C, strain CLN2, hits give low values 1 | S. cerevisiae deletion strains, locus YPR119W, strain clb2, hits give low values 0.989 | S. cerevisiae deletion strains, locus YPR141C, strain kar3, hits give low values 0.968 | S. cerevisiae deletion strains, locus YPR163C, strain tif3, hits give low values 0.982 | S. cerevisiae deletion strains, locus YPR167C, strain met16, hits give low values 0.979 | S. cerevisiae deletion strains, strain wtn01, hits give low values 0.955 | S. cerevisiae strains, strain wild type, hits give low values 0.993
